Data taken from the supplement of paper PMC11732987, “Enantioselective OTUD7B fragment discovery through chemoproteomics screening and high-throughput optimisation” (Communications Chemistry, 2025).

Key:
Experiment in all cases: log2 ratio of Biotin-Ahx-Ub-VS probe labelling (fragment/DMSO); higher = less target engagement (more negative = stronger competition), active = hit call of the paper (q ≤ 0.05, log2 ratio ≤ -1)
Settings in all cases: compound concentration: 200 uM; treatment time: 3 h
USP42 = target: T1, USP42 (UniProt Q9H9J4)
T1 sequence (whole entry): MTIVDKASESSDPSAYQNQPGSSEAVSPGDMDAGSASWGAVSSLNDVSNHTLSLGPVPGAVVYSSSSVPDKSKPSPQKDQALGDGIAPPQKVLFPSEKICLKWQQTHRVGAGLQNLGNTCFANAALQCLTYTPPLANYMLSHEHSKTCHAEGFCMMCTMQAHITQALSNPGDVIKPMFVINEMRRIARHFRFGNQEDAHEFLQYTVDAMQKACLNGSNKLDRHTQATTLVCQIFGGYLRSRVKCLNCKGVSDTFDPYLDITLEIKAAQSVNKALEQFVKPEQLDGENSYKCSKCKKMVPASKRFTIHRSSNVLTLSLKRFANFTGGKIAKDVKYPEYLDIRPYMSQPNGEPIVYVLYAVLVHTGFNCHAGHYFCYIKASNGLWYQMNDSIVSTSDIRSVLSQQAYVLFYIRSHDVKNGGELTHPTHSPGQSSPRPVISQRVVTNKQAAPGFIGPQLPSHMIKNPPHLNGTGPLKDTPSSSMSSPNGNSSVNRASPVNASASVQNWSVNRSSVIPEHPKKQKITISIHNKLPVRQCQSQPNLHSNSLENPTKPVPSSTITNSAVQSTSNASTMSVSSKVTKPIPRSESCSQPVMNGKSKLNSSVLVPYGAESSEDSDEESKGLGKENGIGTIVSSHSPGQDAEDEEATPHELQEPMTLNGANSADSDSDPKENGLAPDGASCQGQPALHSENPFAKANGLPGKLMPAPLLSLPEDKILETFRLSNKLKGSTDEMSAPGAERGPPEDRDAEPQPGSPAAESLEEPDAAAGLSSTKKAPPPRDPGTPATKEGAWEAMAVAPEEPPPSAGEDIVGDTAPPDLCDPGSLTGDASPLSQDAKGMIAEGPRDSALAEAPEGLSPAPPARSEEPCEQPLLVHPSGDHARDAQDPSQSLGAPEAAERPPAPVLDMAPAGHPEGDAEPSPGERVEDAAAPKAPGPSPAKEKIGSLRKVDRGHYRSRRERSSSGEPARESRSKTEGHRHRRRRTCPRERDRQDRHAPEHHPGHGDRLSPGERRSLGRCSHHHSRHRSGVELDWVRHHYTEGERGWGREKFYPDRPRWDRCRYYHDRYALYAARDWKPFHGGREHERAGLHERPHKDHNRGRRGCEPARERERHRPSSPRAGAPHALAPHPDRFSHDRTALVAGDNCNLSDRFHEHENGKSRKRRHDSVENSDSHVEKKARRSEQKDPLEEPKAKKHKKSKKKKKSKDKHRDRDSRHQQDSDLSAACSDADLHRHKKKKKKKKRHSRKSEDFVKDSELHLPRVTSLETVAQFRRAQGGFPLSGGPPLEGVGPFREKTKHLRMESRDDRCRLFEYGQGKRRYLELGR
Outline: (§1)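 HEK293T lysate (495 µg per sample, in Tris/CHAPS/IGEPAL buffer with protease inhibitors) was exposed in triplicate for 3 h to fragment at 200 µM or to vehicle, then to Biotin-Ahx-Ub-VS at 0.5 µM final for 1 h. Labelled DUBs were enriched on NeutrAvidin, digested with LysC and trypsin, and analysed by diaPASEF LC-MS/MS. Spectronaut label-free quantities were normalised to the global median, and values are average log2 ratios of fragment over vehicle from an unpaired t-test. Only proteins with ≥2 unique peptides were used.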

USP46 = USP46 (UniProt P62068)
Chain of USP46 (P62068 whole entry): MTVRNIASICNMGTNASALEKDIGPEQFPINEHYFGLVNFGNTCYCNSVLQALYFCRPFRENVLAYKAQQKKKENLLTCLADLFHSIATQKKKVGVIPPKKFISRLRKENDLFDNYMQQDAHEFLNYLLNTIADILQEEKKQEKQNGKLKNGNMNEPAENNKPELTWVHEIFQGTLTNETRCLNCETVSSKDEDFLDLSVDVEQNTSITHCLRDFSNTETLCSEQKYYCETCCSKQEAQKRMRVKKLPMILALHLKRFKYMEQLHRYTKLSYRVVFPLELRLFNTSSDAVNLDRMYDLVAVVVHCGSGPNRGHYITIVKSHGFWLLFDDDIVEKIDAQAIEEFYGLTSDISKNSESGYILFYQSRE
Outline: as §1

USP47 = target: T2, USP47 (UniProt Q96K76)
T2 sequence (whole entry): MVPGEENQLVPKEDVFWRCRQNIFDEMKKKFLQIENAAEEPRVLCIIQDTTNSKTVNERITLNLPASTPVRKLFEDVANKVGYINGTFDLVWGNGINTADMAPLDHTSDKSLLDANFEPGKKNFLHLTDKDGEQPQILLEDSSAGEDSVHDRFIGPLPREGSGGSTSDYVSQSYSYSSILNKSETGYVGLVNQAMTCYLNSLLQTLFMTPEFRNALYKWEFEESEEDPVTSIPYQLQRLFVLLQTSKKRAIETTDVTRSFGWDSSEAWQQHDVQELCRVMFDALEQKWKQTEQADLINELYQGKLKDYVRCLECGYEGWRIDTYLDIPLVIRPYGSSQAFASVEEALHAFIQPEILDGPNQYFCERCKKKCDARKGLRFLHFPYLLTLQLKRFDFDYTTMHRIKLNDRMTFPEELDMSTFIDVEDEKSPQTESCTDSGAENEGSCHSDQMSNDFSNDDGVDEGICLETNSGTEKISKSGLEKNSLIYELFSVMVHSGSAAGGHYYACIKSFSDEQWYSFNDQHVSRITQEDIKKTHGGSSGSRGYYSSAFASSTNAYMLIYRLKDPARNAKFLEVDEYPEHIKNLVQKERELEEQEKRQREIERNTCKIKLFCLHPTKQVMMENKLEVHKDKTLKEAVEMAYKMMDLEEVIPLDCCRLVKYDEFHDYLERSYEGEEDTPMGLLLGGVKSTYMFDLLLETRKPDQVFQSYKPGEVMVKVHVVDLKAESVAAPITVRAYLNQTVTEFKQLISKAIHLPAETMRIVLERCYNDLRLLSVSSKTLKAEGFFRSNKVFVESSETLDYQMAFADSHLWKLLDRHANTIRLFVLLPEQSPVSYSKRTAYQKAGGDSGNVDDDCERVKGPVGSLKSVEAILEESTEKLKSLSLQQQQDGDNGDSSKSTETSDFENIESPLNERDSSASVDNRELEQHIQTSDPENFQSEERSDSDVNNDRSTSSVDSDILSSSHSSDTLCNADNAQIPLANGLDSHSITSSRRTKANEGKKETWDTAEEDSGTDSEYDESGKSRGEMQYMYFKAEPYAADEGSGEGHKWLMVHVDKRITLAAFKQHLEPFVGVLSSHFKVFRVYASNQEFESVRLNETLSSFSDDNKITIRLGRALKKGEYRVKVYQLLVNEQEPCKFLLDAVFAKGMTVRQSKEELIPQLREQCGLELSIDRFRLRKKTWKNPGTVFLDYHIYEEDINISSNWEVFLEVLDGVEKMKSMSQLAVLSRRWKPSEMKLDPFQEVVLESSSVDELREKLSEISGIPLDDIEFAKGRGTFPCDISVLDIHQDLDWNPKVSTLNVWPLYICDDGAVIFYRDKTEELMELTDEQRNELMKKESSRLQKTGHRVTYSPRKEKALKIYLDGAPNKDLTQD
Outline: as §1

USP48 = target: T3, USP48 (UniProt Q86UV5)
T3 sequence (whole entry): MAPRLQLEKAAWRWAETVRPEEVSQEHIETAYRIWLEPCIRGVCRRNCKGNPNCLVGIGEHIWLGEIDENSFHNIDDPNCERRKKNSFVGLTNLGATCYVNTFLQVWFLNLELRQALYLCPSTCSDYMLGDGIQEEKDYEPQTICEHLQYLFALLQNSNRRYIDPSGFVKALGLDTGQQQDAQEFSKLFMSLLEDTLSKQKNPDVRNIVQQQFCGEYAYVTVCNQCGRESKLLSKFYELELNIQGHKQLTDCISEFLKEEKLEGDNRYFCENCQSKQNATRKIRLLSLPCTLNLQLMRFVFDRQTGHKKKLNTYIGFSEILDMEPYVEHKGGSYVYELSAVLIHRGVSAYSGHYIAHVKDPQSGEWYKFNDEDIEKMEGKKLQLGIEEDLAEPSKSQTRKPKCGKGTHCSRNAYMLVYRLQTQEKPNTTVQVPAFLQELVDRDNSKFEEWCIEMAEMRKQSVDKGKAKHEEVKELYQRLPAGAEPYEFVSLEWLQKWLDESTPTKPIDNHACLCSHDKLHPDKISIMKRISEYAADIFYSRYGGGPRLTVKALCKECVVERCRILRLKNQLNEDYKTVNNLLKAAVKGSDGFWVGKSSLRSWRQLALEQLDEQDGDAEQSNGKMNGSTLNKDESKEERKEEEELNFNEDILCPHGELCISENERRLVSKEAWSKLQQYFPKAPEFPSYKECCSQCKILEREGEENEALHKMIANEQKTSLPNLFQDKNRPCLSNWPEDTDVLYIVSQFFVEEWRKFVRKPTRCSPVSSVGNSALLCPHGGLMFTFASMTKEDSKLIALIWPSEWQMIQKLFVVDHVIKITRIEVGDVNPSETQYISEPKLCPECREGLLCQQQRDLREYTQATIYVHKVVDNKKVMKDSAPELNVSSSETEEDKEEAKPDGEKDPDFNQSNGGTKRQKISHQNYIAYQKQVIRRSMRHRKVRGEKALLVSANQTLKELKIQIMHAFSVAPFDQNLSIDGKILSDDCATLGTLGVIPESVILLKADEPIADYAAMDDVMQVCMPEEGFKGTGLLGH
Outline: as §1

USP5 = target: T4, USP5 (UniProt P45974)
T4 sequence (whole entry): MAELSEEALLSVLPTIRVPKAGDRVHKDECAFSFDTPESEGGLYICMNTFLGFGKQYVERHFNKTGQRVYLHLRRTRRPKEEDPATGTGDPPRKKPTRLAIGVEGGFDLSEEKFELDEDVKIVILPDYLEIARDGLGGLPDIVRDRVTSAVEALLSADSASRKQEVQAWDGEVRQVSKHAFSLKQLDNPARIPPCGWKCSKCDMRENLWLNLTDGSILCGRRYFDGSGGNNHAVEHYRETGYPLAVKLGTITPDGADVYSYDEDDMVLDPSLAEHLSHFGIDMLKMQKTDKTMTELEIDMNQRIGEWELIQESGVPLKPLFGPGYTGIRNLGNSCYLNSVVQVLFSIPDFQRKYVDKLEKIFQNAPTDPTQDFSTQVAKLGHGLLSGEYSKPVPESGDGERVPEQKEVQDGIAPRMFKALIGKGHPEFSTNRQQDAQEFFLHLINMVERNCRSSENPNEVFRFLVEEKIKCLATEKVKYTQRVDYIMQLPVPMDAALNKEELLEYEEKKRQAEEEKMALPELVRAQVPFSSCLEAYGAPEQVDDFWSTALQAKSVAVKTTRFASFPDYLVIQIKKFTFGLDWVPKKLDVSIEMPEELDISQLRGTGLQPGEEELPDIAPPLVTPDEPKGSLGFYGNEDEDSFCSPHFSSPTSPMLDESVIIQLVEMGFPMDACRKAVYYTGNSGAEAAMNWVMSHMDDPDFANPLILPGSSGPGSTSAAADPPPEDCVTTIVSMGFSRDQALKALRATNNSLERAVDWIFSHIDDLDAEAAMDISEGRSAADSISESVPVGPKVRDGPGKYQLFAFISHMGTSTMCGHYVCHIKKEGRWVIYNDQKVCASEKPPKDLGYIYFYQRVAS
Outline: as §1

USP54 = USP54 (UniProt Q70EL1)
Chain of USP54 (Q70EL1 whole entry): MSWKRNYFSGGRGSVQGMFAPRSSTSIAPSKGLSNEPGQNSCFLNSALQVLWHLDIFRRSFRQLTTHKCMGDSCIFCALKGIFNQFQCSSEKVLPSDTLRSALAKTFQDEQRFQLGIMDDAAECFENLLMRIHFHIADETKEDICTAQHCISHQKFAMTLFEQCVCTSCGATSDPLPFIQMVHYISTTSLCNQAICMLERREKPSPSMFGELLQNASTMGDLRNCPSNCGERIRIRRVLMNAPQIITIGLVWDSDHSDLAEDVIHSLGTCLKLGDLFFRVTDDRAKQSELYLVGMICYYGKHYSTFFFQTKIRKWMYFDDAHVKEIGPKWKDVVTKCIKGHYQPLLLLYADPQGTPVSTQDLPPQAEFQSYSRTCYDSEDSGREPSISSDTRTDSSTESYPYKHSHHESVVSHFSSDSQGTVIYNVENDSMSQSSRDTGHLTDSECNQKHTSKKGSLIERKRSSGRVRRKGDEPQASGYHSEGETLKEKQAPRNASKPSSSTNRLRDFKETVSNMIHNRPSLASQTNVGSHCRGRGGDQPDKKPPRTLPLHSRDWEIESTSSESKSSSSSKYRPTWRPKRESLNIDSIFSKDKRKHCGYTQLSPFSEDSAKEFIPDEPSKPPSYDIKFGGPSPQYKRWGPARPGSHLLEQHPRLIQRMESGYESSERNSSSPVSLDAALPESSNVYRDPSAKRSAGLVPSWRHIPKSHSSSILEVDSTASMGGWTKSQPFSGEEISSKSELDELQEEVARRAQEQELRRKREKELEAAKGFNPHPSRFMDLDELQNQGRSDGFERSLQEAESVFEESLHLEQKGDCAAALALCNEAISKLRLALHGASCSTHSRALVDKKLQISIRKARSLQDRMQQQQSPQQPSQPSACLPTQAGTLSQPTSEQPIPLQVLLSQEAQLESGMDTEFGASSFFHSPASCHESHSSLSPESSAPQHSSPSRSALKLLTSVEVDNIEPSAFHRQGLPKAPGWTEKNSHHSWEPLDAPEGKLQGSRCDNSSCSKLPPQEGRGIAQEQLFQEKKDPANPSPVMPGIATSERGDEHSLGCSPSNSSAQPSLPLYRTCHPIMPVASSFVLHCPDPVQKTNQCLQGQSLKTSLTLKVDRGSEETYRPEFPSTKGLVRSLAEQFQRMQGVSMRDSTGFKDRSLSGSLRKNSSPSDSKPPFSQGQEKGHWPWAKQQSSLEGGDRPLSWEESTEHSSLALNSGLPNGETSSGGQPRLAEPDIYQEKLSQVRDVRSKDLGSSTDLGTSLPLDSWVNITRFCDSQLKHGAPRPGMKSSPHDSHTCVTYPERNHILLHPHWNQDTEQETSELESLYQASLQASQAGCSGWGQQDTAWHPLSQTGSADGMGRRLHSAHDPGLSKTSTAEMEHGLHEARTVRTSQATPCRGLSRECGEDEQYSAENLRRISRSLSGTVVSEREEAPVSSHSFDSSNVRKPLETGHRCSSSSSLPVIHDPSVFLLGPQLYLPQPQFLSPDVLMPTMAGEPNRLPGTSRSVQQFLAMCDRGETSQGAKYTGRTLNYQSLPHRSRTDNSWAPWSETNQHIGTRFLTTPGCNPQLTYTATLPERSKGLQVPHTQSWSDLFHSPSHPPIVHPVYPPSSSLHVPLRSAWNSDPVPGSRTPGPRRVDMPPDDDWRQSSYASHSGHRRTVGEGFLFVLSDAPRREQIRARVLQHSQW
Outline: as §1

USP7 = USP7 (UniProt Q93009)
Outline: as §1

USP8 = target: T5, USP8 (UniProt P40818)
T5 sequence (whole entry): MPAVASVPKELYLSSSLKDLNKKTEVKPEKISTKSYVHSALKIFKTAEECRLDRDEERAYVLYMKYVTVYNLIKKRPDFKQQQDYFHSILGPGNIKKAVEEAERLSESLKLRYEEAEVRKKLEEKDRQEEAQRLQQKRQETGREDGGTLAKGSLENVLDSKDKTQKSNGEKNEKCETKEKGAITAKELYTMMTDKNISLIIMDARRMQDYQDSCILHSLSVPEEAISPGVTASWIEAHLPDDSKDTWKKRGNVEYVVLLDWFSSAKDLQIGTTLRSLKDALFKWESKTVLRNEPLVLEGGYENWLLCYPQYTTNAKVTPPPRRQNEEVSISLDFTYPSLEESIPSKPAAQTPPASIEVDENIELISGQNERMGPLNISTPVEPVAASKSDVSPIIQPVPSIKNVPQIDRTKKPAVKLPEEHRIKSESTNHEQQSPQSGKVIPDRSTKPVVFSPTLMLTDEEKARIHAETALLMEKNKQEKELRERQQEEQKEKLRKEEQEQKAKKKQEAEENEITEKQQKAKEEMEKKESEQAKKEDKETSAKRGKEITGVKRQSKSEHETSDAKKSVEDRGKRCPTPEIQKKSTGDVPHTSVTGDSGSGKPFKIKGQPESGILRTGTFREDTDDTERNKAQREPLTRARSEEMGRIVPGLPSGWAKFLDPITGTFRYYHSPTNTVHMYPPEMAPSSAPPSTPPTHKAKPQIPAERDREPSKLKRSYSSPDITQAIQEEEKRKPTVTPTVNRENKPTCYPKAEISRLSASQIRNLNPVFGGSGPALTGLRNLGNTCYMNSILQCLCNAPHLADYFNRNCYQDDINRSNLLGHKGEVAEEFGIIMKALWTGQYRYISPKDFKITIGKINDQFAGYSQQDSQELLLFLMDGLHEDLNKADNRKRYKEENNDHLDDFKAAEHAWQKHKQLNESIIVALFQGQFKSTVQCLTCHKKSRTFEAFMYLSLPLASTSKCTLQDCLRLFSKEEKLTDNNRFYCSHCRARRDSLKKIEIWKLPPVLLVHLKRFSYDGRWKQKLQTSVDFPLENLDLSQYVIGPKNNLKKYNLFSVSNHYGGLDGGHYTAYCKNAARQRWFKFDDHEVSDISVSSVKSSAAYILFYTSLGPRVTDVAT
Outline: as §1

USP9X = USP9X (UniProt Q93008)
Chain of USP9X (Q93008 whole entry): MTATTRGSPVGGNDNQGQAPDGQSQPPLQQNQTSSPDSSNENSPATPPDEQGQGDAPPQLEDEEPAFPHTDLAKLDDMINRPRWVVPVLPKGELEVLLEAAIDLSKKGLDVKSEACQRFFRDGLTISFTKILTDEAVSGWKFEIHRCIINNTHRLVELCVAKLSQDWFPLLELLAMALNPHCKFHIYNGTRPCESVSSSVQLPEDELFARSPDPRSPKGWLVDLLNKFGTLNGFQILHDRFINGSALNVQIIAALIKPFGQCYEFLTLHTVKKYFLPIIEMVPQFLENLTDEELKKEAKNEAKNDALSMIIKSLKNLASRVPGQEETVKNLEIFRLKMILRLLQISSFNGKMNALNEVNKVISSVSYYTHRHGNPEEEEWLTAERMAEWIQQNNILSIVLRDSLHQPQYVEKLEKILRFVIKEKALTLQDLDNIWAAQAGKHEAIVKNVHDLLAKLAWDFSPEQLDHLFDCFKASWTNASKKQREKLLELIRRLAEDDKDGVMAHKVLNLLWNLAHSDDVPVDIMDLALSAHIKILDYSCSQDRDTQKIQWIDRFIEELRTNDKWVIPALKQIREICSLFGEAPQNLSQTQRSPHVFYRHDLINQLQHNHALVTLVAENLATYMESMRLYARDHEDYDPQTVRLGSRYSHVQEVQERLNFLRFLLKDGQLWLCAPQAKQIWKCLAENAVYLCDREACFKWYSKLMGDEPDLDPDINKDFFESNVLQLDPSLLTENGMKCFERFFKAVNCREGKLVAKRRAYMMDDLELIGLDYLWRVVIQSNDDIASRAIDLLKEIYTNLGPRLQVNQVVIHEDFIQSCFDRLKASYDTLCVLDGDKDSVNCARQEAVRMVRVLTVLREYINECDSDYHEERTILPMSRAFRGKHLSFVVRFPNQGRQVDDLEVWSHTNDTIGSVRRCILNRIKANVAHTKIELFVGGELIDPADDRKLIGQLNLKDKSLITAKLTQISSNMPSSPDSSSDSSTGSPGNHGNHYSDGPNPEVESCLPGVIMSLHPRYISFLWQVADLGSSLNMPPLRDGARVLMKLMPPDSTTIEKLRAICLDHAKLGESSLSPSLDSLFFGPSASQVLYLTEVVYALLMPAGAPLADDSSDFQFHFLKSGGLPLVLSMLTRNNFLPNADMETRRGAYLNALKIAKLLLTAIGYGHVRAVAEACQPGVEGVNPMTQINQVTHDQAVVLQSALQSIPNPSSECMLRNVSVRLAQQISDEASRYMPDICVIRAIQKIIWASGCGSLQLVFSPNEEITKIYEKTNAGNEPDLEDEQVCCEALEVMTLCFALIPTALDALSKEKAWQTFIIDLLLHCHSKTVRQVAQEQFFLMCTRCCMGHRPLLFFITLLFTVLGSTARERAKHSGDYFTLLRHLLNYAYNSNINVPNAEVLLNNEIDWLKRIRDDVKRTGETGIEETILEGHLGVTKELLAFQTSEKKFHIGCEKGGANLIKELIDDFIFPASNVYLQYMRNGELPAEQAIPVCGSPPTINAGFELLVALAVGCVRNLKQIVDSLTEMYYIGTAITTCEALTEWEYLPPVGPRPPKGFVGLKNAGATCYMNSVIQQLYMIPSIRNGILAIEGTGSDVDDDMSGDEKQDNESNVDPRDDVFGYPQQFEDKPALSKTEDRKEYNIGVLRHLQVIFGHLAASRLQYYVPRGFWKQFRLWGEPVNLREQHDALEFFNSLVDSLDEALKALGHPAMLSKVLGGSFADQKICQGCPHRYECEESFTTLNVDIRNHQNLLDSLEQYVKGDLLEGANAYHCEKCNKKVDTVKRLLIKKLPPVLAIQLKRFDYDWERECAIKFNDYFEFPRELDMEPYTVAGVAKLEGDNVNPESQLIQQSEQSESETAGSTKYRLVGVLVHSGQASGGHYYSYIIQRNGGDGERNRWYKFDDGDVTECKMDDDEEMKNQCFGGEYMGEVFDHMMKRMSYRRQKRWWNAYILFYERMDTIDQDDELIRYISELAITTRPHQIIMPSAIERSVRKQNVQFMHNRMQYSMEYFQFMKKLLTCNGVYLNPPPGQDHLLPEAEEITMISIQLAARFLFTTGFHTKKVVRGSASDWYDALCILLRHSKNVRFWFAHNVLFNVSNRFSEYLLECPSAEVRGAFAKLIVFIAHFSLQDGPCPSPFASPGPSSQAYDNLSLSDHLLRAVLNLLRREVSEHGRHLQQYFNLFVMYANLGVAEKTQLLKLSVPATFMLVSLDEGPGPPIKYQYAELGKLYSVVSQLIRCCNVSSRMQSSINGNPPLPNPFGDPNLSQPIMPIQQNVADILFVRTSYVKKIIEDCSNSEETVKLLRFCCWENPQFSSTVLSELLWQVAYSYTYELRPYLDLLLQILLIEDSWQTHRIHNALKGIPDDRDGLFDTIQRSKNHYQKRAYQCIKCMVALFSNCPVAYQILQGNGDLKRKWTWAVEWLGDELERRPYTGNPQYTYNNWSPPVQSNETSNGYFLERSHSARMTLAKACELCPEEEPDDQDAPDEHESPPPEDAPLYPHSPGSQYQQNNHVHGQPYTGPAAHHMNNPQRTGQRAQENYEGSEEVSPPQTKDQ
Outline: as §1

UniProt O00487 = target: UniProt O00487
Chain of UniProt O00487 (O00487 whole entry): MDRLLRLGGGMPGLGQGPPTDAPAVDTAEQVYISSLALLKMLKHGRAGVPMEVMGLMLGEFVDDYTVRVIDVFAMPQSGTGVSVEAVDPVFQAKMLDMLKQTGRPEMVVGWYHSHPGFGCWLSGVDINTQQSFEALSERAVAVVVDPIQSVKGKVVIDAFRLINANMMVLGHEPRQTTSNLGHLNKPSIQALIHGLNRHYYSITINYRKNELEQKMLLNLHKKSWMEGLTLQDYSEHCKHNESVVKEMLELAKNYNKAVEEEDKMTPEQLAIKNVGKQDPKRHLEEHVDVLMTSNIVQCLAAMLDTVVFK
Outline: as §1

Measured: log2 ratio of Biotin-Ahx-Ub-VS probe labelling

O=C(CCl)NC1CCOc2ccccc21 (stereo not given)
inactive: USP42 0.184 | USP46 -0.506 | USP47 -0.268 | USP48 -0.603 | USP5 -0.575 | USP54 0.931 | USP7 -0.739 | USP8 -0.69 | USP9X -0.868 | UniProt O00487 0.0141
